Assay outcomes: PubChem, National Center for Advancing Translational Sciences (NCATS)
ALDH1A1 inh: blocks purified human ALDH1A1 activity. P00352. Purified ALDH1A1, NADH fluorescence, propionaldehyde substrate. actives 7.3% (n = 220,000). Potency, µM (series often up to 75.3 µM), inactives show top-dose activity, negative = inhibition, hits mostly inhibitors; active means well fitted inhibition curve with a large enough effect, not every such curve was filed as active; inconclusive means small, poorly fitted or top-dose-only effect, or another doubt; inactive means no such curve, though single readings can be large or run the other way;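 further: potency means the concentration at half of the fitted maximal effect; plate controls were no enzyme wells and a reference inhibitor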
Target sequence (P00352 whole entry, looked up): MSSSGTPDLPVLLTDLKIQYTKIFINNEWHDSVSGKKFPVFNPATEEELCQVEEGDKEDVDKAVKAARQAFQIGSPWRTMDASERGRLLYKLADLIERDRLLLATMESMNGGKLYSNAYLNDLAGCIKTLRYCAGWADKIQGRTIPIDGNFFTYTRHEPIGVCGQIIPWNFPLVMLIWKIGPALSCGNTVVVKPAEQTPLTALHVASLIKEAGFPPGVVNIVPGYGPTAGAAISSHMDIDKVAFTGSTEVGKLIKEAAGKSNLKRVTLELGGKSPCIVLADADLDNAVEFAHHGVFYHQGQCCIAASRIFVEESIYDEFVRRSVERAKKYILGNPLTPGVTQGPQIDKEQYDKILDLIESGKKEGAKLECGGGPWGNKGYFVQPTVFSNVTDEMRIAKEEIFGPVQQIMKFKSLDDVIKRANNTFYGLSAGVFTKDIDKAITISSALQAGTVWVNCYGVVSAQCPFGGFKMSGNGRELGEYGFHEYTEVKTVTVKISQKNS
HPGD block: inhibitors of human 15-hydroxyprostaglandin dehydrogenase (HPGD); P15428; purified HPGD, NADH fluorescence kinetic, PGE2 substrate; Potency, µM, without a hit: top-dose activity change, negative = inhibition, actives largely listed as inhibitors; actives 4.3% (n = 150,000); active means well fitted inhibition curve with a large enough effect, not every such curve was filed as active; inconclusive means small, poorly fitted or top-dose-only effect, or another doubt; inactive means no such curve, though single readings can be large or run the other way; further: potency means the concentration at half of the fitted maximal effect; on the % scale 0 is the no-effect control and ±100 the full control effect
Target sequence (P15428 whole entry, looked up): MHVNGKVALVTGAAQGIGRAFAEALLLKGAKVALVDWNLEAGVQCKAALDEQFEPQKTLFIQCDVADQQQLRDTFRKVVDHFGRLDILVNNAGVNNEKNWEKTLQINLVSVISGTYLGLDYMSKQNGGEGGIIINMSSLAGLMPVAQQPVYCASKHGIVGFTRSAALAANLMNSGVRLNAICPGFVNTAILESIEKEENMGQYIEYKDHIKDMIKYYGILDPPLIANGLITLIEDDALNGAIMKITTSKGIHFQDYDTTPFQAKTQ
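NADH formation kinetics: reaction with 30 uM PGE2 and 1 mM NAD+ (final), 20 nM enzyme, Tris-HCl pH 8 with Tween 20, after 15 min compound preincubation at room temperature. Fluorescence change, last versus first of five reads.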
RGS12 GoLoco inh: RGS12 GoLoco-Gai1 interaction inhibition; Gai1:RGS12 GoLoco peptide FP, rhodamine, 10 min; Potency, µM (titrated, usually from 61.6 µM), inactives show top-dose activity, negative = inhibition, hits mostly inhibitors; actives 0.44% (n = 230,000); active means well fitted inhibition curve with a large enough effect, not every such curve was filed as active; inactive means no such curve, though single readings can be large or run the other way; further: potency means the concentration at half of the fitted maximal effect; on the % scale 0 is the no-effect control and ±100 the full control effect; nearly all actives have a fitted effect of over 30% in size
HTT aggregate: reduces HttQ103-GFP aggregates in PC12 cells. PC12 HttQ103-GFP aggregates, Acumen cytometry, 40 h. actives 1.1% (n = 220,000). Potency, µM (doses to about 46.1 µM), for the others: at the highest dose activity change, negative = inhibition, usual class: inhibitors; further: potency means the concentration at half of the fitted maximal effect; on the % scale 0 is the no-effect control and ±100 the full control effect; nearly all actives have a fitted effect of over 60% in size
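PC12/HTTQ103-GFP, ecdysone-inducible; teb 100 nM; cpd qHTS titration; GFP aggregates read on laser cytometer, Ex 488/Em 500-530 nm.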
PNC inhibitor: blocks assembly of the perinucleolar compartment. PC3M PTB-GFP, PNC prevalence imaging, 16 h; hits give low values. activity change (PNC), negative = inhibition, % at 10 µM. actives 3.1% (n = 140,000). AID 2417;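 active means readout at or below -70, meaning at least 70% loss of cells showing the perinucleolar compartment, a nuclear body marking cancer cells; inconclusive means readout between -30 and a set limit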;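 further: plate controls were DMSO wells for no effect and camptothecin positive control wells for full effect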
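PC3M cells stably expressing PTB-GFP, 750–1000 cells/well, treated 16 h at 37 °C with compound (23 nl of library stock), in duplicate. After paraformaldehyde fixation and Hoechst stain, imaged at 20x; PNC prevalence scored by image analysis.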
HTT cytoprotect: Huntington cell model cytoprotection by ATP luminescence; actives 0.14% (n = 230,000); PC12 HTT-Q103 induced, cytoprotection, ATP luminescence, 40 h; Potency, µM (titrated, usually from 56.4 µM), inactives show cytoprotection (ATP increase), most hits filed as activators; further: potency means the concentration at half of the fitted maximal effect; % of control where 0% means no effect; nearly all actives have a fitted effect of over 45% in size
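Cells were plated at 1500 per well in phenol red-free DMEM with 5% equine and 5% calf serum. Tebufenozide (100 nM final) and compounds were added, then ATPlite reagent, and luminescence was read.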
Starred values were filed as active, the others as inactive; ? = inconclusive; . = no result shown; [ ] = dose if it differs, or a comment. In the library only some 11% were active in any assay of this set; here they are far more common. Unless noted, the call rests on the fitted dose curve; in most records, active means well fitted curve in the direction sought with a large enough effect; inconclusive means small, poorly fitted or top-dose-only effect, or another doubt; inactive means no such curve, though single readings can be large; an effect the other way counts as inactive or inconclusive.

SMILES | ALDH1A1 inh | HPGD block | RGS12 GoLoco inh | HTT aggregate | PNC inhibitor | HTT cytoprotect
Cc1ccnc(NC(=O)CCC(=O)N(CC(=O)NC2CCCCC2)Cc2ccccc2)c1 | 6% | . | 11% | 22%[9.22 µM] | . | 17%[10 µM]
Cc1nnc(N2CCOCC2)c2nn(-c3cccc(Cl)c3)c(C)c12 | -5% | -11% | 40% | -12% | ? | -9%[10 µM]
O=C1CCC2(CC1)NC(=O)N(c1ccccc1)N2 | 4% | . | 0% | 4% | . | -42%
C/C(=N\Nc1nc2ccccc2s1)c1cccs1 | 5% | 14µM* | 6% | -6% | -5 | -31%[10 µM]
COc1ccc(C(=O)NC(=S)Nc2ccc(S(N)(=O)=O)cc2)cc1 | 29% | . | 4% | -11%[9.22 µM] | . | 19%[10 µM]
CC(C)(C)c1cc(Br)c(O)c(CN(Cc2cc(C(C)(C)C)cc(Br)c2O)C2CCCCC2)c1 | 12%[13.5 µM] | 3% | 6%[14.2 µM] | . | . | -11%[10 µM]
Cc1ccccc1NC(=O)Cn1c(NCC(C)O)nc2ccccc21 (stereo not given) | 9% | -14% | 0% | -6% | -23 | 0%[1.9 µM]
C/C(=N\Nc1cc(C)nc(NCc2ccccc2)n1)c1ccc([N+](=O)[O-])cc1 | . | . | 6% | -5%[9.22 µM] | . | -3%[10 µM]
O=C1[C@H]2[C@H]3[C@H](O)[C@H](O)C/C(=N/OC[C@@H](O)COCc4ccco4)[C@H]3CC[C@@H]2C(=O)N1C1CCCCC1 | -1%[13.5 µM] | . | . | . | . | -3%[10 µM]
Cc1cc(=O)n2nc(N3CCCC(C(=O)NC(C)c4ccccc4)C3)sc2n1 (stereo not given) | ? | -5% | 4% | 1% | 26 | 5%
Cc1ccc(/C([O-])=C(/C(=S)NCc2ccco2)[n+]2ccccc2)cc1 | -7% | -11% | 0% | -3% | 18 | -6%
COc1ccc(NC(=O)C(C)Sc2nnc3c4c(nc(-c5ccc(OC)cc5)n23)CC(C)(C)OC4)cc1 (stereo not given) | 2% | . | . | 10% | 19 | -25%[10 µM]
COc1ccccc1N1CCN(C(=O)c2cc3c(=O)n(C)c4ccccc4c3n2C)CC1 | ? | -15% | 15% | 0% | -88* | -14%
Cc1cccc(N2C(=O)CN(Cc3sccc3C)C2=S)c1 | -1% | 14µM* | 8% | -19% | -16 | 25%[10 µM]
Nc1ccccc1SCC(=O)Nc1nccs1 | 1% | . | -30% | -6% | . | -19%
C=CCn1c(SCC(=O)c2cc(C)n(CCOC)c2C)nc2sc(C)c(C)c2c1=O | 25µM* | ? | -22% | 0% | -20 | 1%
COc1ccc(CCNC(=O)c2ccc3nc(-c4ccco4)c(-c4ccco4)nc3c2)cc1OC | 0.32µM* | ? | 27% | ? | 18 | 3%[10 µM]
O=C(N/N=C/C=C\c1ccco1)c1cccs1 | 28µM* | . | 8% | 0% | . | -47%
O=C(c1ccccc1)c1nc2ccccc2[nH]c1=O | 3% | 25µM* | -4% | ? | -27 | -26%
N#Cc1c(-c2ccc(F)cc2)noc1N | 4% | -8% | 10% | 14% | ? | ?
Cc1ccc(OCCCCNC(C)(C)C)c([N+](=O)[O-])c1 | 13µM* | -4% | 3% | -8% | -25 | 6%[10 µM]
COc1ccc2nc3oc(C(=O)N4CCCCC4)cc3cc2c1 | ? | ? | 11% | 1% | -100* | -11%[10 µM]
O=C(COc1ccc(Cl)cc1Cl)Nc1ccc(Cl)cn1 | 15% | 8.9µM* | 3% | 10% | 23 | -14%
O=c1ccn([C@H]2O[C@H](CO)[C@@H](O)[C@@H]2O)c(=O)[nH]1 | . | . | . | . | . | -16%
c1ccc(Oc2cccc(CN3CCOCC3)c2)cc1 | ? | 25µM* | -2% | ? | -8 | 10%
SMILES | ALDH1A1 inh | HPGD block | RGS12 GoLoco inh | HTT aggregate | PNC inhibitor | HTT cytoprotect
Cc1ccc(/C=N\NC(=O)C2CC(=O)N(c3ccccc3)C2)o1 (stereo not given) | -13% | . | -7% | -4%[9.22 µM] | . | 5%[10 µM]
Cc1nn(-c2cccc(Cl)c2)c2c1C(c1cccnc1)C(C#N)=C(N)O2 (stereo not given) | 7.9µM* | -20% | 5% | ? | -4 | -8%[10 µM]
CCCCCCC1CC(CC(=O)Nc2ccc([N+](=O)[O-])cc2)C(=O)O1 (stereo not given) | 14% | -3% | -11% | -14% | -104* | 20%[1.9 µM]
C#CCCCCCCCCCCCC(O)CC(O)COC(C)=O (stereo not given) | 14µM* | -24% | 3% | . | . | 0%
CC(/C=C/c1ccco1)=N\NC(=O)CNc1ccc2ccccc2c1 | 7.9µM* | . | -1% | -2% | . | -27%
Cc1ccc(S(=O)(=O)/N=C(/NC(=S)Nc2ccccc2)c2ccccc2)cc1 | ? | -26% | 14% | -1% | -5 | -30%
C=CC[C@@H]1C=C[C@@H](O/N=C\[C@@H](NS(=O)(=O)c2ccc(C)cc2)[C@H](C)/C=C\CC(=O)OC)[C@@H](CO)O1 | ? | . | . | . | . | -23%[10 µM]
COC(=O)[C@@]1(Cc2ccc(OC)cc2)[C@H]2c3cc(C(=O)N4CCCC4)n(Cc4nc5ccccc5[nH]4)c3C[C@H]2CN1C(=O)c1ccccc1 | ? | ? | 11% | . | . | -34%
COc1ccc(CC(=O)NCc2nnc(SCc3ccc(C)cc3)n2C)cc1 | -4% | -12% | 7% | 3% | -92* | .
CCCn1c2ccccc2c2nnc(SCC(=O)OC)nc21 | 14µM* | . | . | -1% | ? | -7%
O=C(COc1ncnc2c(Cl)cc(Cl)cc12)Nc1cc([N+](=O)[O-])ccc1Cl | 2% | -10% | 9% | 17% | 25 | 21%[10 µM]
CN(C)CCCN(C(=O)/C=C/c1cccs1)c1nc2ccc(F)cc2s1 | -1% | . | 13% | ? | . | 9%
C=CCn1c(CSc2nc3ccccc3s2)n[nH]c1=S | 11µM* | 18µM* | -9% | 1% | -27 | -10%
O=C(c1ccco1)n1nc(-c2ccccc2)nc1SCc1ccccc1 | 1% | 18µM* | 9% | -4% | -10 | -13%
Cn1c(=O)oc2cc(S(=O)(=O)Nc3ccc4c(c3)OCCO4)ccc21 | -1% | ? | 34% | 35µM* | 6 | -9%
CCc1ccc(NC(=O)C2CC(=O)Nc3ncnn32)cc1 (stereo not given) | 25µM* | -9% | 8% | 16% | 20 | -24%[10 µM]
Cc1cc(-c2ccc(N=Nc3cc(S(=O)(=O)O)c4ccccc4c3N)c(C)c2)ccc1N=Nc1cc(S(=O)(=O)O)c2ccccc2c1N | ? | ? | 125% | . | . | -80%
CCOc1ccccc1-n1nnnc1SCC(=O)Nc1cc(C)on1 | 8.9µM* | 3% | 11% | -2% | -22 | -15%
Cc1nnc(NC(=O)Cc2cccs2)s1 | -2% | -2% | 3% | ? | -3 | 6%
Cc1cccc(-n2c(SCC(=O)N3CC(=O)Nc4ccccc43)nc3ccccc3c2=O)c1 | ? | . | 53% | 19% | . | 3%
O=C(N/N=C/c1cccs1)c1cc(-c2ccncc2)nc2ccccc12 | ? | -15% | 16% | -6% | -109* | .
CCCc1cc2c(=O)c(-c3ccc4c(c3)OCCO4)c(C)oc2cc1OS(C)(=O)=O | 0.35µM* | -12% | 171% | ? | ? | 1%[10 µM]
